# Where “and” joins values, the source holds several entries; their conditions need not be identical. Equal entries are not always repeated. Structures can show the parent of a compound that is named as a salt. Out of some 5,800 compounds screened, about 620 (11%) showed activity. For the sample, actives were picked, then their nearest neighbours and some compounds at random. Unmarked numbers belong to inactive results.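 Rule for the calls: active = score above a cut-off or among the top three wells of a plate; in these data no inactive exceeds 0.85.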
# System: primary human hepatic stellate cells (donor 1)
# Assay: scaled lipid accumulation score (0 = DMSO-like, 1 = nortriptyline-like); higher = stronger HSC inactivation (lipid re-accumulation), active = hit call of the paper
# Conditions: 48 h
# [1] = library stock concentration: 10 mM
# [2] = library stock concentration: 80 uM
# [3] = library stock concentration: 400 uM
# [4] = library stock concentration: 2 mM
# [5] = library stock concentration: 3.33 mM
# [6] = library stock concentration: 1 mM
smiles,measurement,setting,value
O=C1c2c(O)cc(O)cc2O[C@H](c2ccc(O)c(O)c2)[C@H]1O,scaled lipid accumulation score,[1],≤ 0
OCc1ccccc1O [Salicyl alcohol],scaled lipid accumulation score,[1],≤ 0
same,scaled lipid accumulation score,library stock concentration: 16.1 mM,≤ 0
COc1ccc(S(=O)(=O)N(CCO)c2ccccc2CN(C)CC=Cc2ccc(Cl)cc2)cc1.O=P(=O)OO.[H] [KN-93 Phosphate],scaled lipid accumulation score,[1],1.07 (active)
COc1ccc(S(=O)(=O)N(C(C)=O)c2ccccc2/C=C/c2cc[n+]([O-])cc2)cc1,scaled lipid accumulation score,[2],≤ -0.016
same,scaled lipid accumulation score,[3],≤ -0.016
same,scaled lipid accumulation score,[4],≤ -0.016
same,scaled lipid accumulation score,[5],≤ 0
same,scaled lipid accumulation score,[1],≤ 0 and 0.15
COc1ccc(S(=O)(=O)N(CCO)c2ccccc2CN(C)C/C=C/c2ccc(Cl)cc2)cc1 [KN-93 Phosphate],scaled lipid accumulation score,[5],0.441
CCCCCCCC/C=C\CCCCCCCC(=O)N[C@@H](CO)C(=O)O [N-Oleoyl-L-Serine],scaled lipid accumulation score,[6],≤ 0
CCCC1([C@H](O)C/C=C/[C@H]2[C@H](O)CC(=O)[C@@H]2CCCCCCC(=O)OC)CCC1 [Butaprost],scaled lipid accumulation score,[6],≤ 0
CC/C=C\C/C=C\C/C=C\C/C=C\C/C=C\CCCCCC(=O)O [Docosapentaenoic Acid],scaled lipid accumulation score,[6],≤ 0
CC/C=C\C/C=C\C/C=C\C/C=C\C/C=C\CCCCCC(=O)O [Docosapentaenoic acid],scaled lipid accumulation score,[6],≤ -0.021
COc1cc2nccc(Oc3ccc(NC(=O)Nc4cc(C)on4)c(Cl)c3)c2cc1OC [VEGFR Tyrosine Kinase Inhibitor IV],scaled lipid accumulation score,[5],≤ 0
COc1cc2nccc(Oc3ccc(NC(=O)Nc4ccc(F)cc4F)c(F)c3)c2cc1OC [listing 1 of 3 here],scaled lipid accumulation score,[5],0.473
COc1cc2nccc(Oc3ccc(NC(=O)Nc4ccc(F)cc4F)c(F)c3)c2cc1OC [listing 2 of 3 here],scaled lipid accumulation score,[1],1.05 (active)
COc1cc2nccc(Oc3ccc(NC(=O)NC4CC4)c(Cl)c3)c2cc1C(N)=O,scaled lipid accumulation score,[3],0.067
same,scaled lipid accumulation score,[4],≤ -0.005
same,scaled lipid accumulation score,[1],≤ -0.005
COc1cc2nccc(Oc3ccc(NC(=O)Nc4ccc(F)cc4F)c(F)c3)c2cc1OC [listing 3 of 3 here],scaled lipid accumulation score,[1],1.22 (active)
"COc1cc2nccc(Oc3ccc(NC(=O)Nc4cc(C)on4)c(Cl)c3)c2cc1OC [AV951 (KRN951, Tivozanib) (10 mM)]",scaled lipid accumulation score,[1],0.775
COc1cc2nccc(Oc3ccc(NC(=O)Nc4cc(C)on4)c(Cl)c3)c2cc1OC,scaled lipid accumulation score,[2],0.016
same,scaled lipid accumulation score,[3],≤ 0
same,scaled lipid accumulation score,[4],0.009
same,scaled lipid accumulation score,[1],0.246
COc1cc(Oc2ccnc3cc(OC)c(OC)cc23)ccc1NC(=O)NC(C)c1nccs1 (centres undefined),scaled lipid accumulation score,[2],≤ -0.016
same,scaled lipid accumulation score,[3],≤ -0.016 and ≤ -0.005
same,scaled lipid accumulation score,[4],≤ -0.016 and ≤ -0.005
same,scaled lipid accumulation score,[1],0.713 and 0.552
"COc1cc2nccc(Oc3ccc(NC(=O)Nc4cc(C)on4)c(Cl)c3)c2cc1OC [AV951 (KRN951, Tivozanib) (2 mM)]",scaled lipid accumulation score,[4],≤ -0.005
COc1cc2nccc(Oc3ccc(NC(=O)Nc4cc(C)on4)c(Cl)c3)c2cc1OC [Tivozanib (AV-951)],scaled lipid accumulation score,[5],0.068
same,scaled lipid accumulation score,[1],0.098
"COc1cc2nccc(Oc3ccc(NC(=O)Nc4cc(C)on4)c(Cl)c3)c2cc1OC [AV951 (KRN951, Tivozanib) (0.4 mM)]",scaled lipid accumulation score,[3],≤ -0.005
COc1cc2nccc(Oc3ccc(NC(=O)NC4CC4)c(Cl)c3)c2cc1C(N)=O [Lenvatinib (E7080)],scaled lipid accumulation score,[5],0.055
same,scaled lipid accumulation score,[1],≤ 0
CC(=O)N(O)[C@@H]1c2cc(C#N)ccc2OC(C)(C)[C@H]1O,scaled lipid accumulation score,[1],≤ 0
O=C(O)CCC/C=C\C[C@@H]1[C@@H](/C=C/C(F)(F)COc2ccccc2)[C@H](O)C[C@@H]1O [Tafluprost (free acid)],scaled lipid accumulation score,[6],0.007
CCCCC[C@H](O)/C=C/[C@@H]1[C@@H](C/C=C\CCCCN(C)C)[C@@H](O)C[C@H]1O [Prostaglandin F2.alpha. dimethyl amine],scaled lipid accumulation score,[6],≤ 0
CCCCCCCCCCCCCCCCCCOCC(COP(=O)([O-])OCC[N+](C)(C)C)OC (centres undefined),scaled lipid accumulation score,[1],≤ -0.024
O=C(O)CCC/C=C\C[C@@H]1[C@@H](/C=C/C(=O)CCc2ccccc2)[C@H](O)C[C@@H]1O [15-keto-17-phenyl trinor Prostaglandin F2.alpha.],scaled lipid accumulation score,[6],≤ 0
CCCCC[C@H](O)/C=C/[C@@H]1[C@@H](C/C=C\CCCC(=O)OCC(O)CO)[C@@H](O)C[C@H]1O (stereo partly drawn) [Prostaglandin F2.alpha.-1-glyceryl ester],scaled lipid accumulation score,[6],≤ 0
CCCCCCCC(=O)CC[C@@H]1[C@@H](C/C=C\CCCC(=O)OC(C)C)[C@@H](O)C[C@H]1O [Unoprostone isopropyl ester],scaled lipid accumulation score,[6],≤ 0
CN1CCN(Cc2ccc(-c3cnc4[nH]cc(-c5ccc6[nH]ccc6c5)c4c3)cc2)CC1 [listing 1 of 2 here],scaled lipid accumulation score,[4],1.3 (active)
O=C(O)c1ccc(-c2c[nH]c3ncc(-c4ccccc4)cc23)cc1C1CCCC1,scaled lipid accumulation score,[5],≤ -0.009
same,scaled lipid accumulation score,[1],0.079 and ≤ -0.001
CN1CCN(Cc2ccc(-c3cnc4[nH]cc(-c5ccc6[nH]ccc6c5)c4c3)cc2)CC1 [listing 2 of 2 here],scaled lipid accumulation score,[2],≤ -0.001
same,scaled lipid accumulation score,[3],0.001
same,scaled lipid accumulation score,[1],0.422
NC[C@H]1O[C@@H](n2cnc3c(N)ncnc32)[C@H](O)[C@@H]1O [5'-Amino-5'-deoxyadenosine p-toluenesulfonate salt],scaled lipid accumulation score,[1],≤ 0
CCN(CC)CCOc1ccc2c(c1)C(=O)c1cc(OCCN(CC)CC)ccc1-2 [Tilorone] [listing 1 of 2 here],scaled lipid accumulation score,library stock concentration: 4.9 mM,0.006
CCCOc1cc(N)ccc1C(=O)OCCN(CC)CC [Propoxycaine hydrochloride],scaled lipid accumulation score,,≤ 0
CCN(CC)CCOc1ccc2c(c1)C(=O)c1cc(OCCN(CC)CC)ccc1-2 [Tilorone] [listing 2 of 2 here],scaled lipid accumulation score,[1],0.879 (active)
FC(F)(F)COCC(F)(F)F [Flurothyl],scaled lipid accumulation score,library stock concentration: 11 mM,≤ -0.001

# — the supplement of paper PMC9135407
